Our source for the residual activity values is ChEMBL document CHEMBL2218924, “A broad activity screen in support of a chemogenomic map for kinase signalling research and drug discovery” (Biochem J, 2013).

The target of the first test is LIM domain kinase 1 (Homo sapiens) (UniProt P53667). The note with it: at 10 µM.
LIM domain kinase 1 (Homo sapiens), sequence (P53667 whole entry, looked up, the tested form may be a part): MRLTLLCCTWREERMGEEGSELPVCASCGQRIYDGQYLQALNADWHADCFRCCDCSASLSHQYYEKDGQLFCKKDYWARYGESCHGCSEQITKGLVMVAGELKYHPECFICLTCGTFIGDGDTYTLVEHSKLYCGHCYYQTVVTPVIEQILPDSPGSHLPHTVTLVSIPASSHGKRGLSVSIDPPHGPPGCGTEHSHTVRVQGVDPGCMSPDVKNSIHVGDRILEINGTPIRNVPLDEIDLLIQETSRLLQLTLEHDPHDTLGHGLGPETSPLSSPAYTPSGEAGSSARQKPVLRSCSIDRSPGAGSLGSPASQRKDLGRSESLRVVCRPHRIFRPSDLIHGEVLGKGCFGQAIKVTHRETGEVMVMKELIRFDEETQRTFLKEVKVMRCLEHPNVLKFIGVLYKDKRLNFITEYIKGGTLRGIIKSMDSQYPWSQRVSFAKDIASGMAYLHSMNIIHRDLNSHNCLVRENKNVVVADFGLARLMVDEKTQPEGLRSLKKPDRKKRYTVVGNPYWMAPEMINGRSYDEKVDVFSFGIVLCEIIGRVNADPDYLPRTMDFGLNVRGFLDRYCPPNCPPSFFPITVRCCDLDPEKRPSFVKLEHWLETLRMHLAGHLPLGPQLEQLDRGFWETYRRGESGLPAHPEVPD
Take `O=C1NC(=O)C(c2c[nH]c3ccccc23)=C1c1c[nH]c2ccccc12`: the residual activity came to 50%.
The same measure, in the same setting: next, `O=C1Cc2c([nH]c3ccc(Br)cc23)-c2ccccc2N1`: 80%.
Take `NC(=O)c1cccc(-c2cc(Nc3ccc(OC(F)(F)F)cc3)ncn2)c1`: the residual activity was found to be 94%.
On the same count and under the same terms, under `O=S(=O)(NCCNC/C=C/c1ccc(Br)cc1)c1cccc2cnccc12` stands 29%.
On the same count and under the same terms, under `COc1cc2nccc(Oc3ccc(NC(=O)Nc4cc(C)on4)c(Cl)c3)c2cc1OC` stands 14%; under `O=C(c1ccccc1)c1ccc(N2CCOCC2)cc1O`, 80%.
As to `O=C1NC(=O)C(c2cn(CCCn3ccnc3)c3ccccc23)=C1Nc1ccccc1`, the residual activity is 41%.
On the same count and under the same terms, next, `O=C1C(Cl)=C(N2C(=O)CCC2=O)C(=O)c2ccccc21`: 81%.
Same read-out and setting: under `CN([C@@H](Cc1ccc(OS(=O)(=O)c2cccc3cnccc23)cc1)C(=O)N1CCN(c2ccccc2)CC1)S(=O)(=O)c1cccc2cnccc12` stands 86%; under `CC(C)[C@H](CO)Nc1nc(Nc2cc(N)cc(Cl)c2)c2ncn(C(C)C)c2n1`, 85%.
`Nc1n[nH]c2nc3ccccc3nc12`: the residual activity was 67%.
Still for that read-out and setting: under `N#Cc1c(NC(=O)c2cccc3ccccc23)sc2c1CCCC2` stands 82%; under `O=C(Nc1nc2ccccc2n1CCN1CCOCC1)c1cccc([N+](=O)[O-])c1`, 88%; under `CSc1nc(-c2ccc(F)cc2)c(-c2ccnc(NC(C)c3ccccc3)c2)[nH]1` (stereo not drawn), 71%.
The same measure, in the same setting: under `O=C1Nc2ccccc2/C1=C\c1c(Cl)[nH]c2ccccc12` stands 71%; under `Nc1nccc(-c2c(-c3ccc(F)cc3)ncn2C2CCNCC2)n1`, 25%; under `O=c1cc(N2CCOCC2)oc2c(-c3ccccc3)cccc12`, 80%.
On the same count and under the same terms, under `CC(C)N(CCC(=O)c1ccc2ccccc2c1)Cc1ccccc1` stands 85%.

The next test addresses T1, Serine/threonine-protein kinase STK11 (Homo sapiens) (UniProt Q15831).
T1 sequence (whole entry): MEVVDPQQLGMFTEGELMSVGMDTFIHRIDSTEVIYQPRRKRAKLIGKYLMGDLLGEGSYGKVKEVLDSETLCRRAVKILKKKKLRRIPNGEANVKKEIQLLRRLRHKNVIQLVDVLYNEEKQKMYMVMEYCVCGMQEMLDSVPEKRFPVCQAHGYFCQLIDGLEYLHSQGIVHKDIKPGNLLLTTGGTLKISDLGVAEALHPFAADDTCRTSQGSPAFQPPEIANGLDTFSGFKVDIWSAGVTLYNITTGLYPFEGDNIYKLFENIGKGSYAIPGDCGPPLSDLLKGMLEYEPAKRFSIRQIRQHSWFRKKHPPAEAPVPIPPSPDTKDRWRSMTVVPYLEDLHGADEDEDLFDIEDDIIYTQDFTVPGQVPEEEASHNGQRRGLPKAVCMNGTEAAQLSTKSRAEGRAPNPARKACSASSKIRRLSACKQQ
The note with it: at 1 µM.
Consider `O=C1NC(=O)C(c2c[nH]c3ccccc23)=C1c1c[nH]c2ccccc12`, for which the residual activity amounted to 100%.
Still for that read-out and setting: next, `O=C1Cc2c([nH]c3ccc(Br)cc23)-c2ccccc2N1`: 97%; `NC(=O)c1cccc(-c2cc(Nc3ccc(OC(F)(F)F)cc3)ncn2)c1`: 95%; `O=C(Nc1ccc(Cl)cc1)c1ccccc1NCc1ccncc1`: 101%.
Same read-out and setting: next, `N#C/C(=C1/Nc2ccccc2S1)c1ccnc(NCCc2cccnc2)n1`: 96%; `COc1cc2nccc(Oc3ccc(NC(=O)Nc4cc(C)on4)c(Cl)c3)c2cc1OC`: 99%.
The same measure, in the same setting: under `O=C1NC(=O)C(c2cn(CCCn3ccnc3)c3ccccc23)=C1Nc1ccccc1` stands 100%.
With `O=C1C(Cl)=C(N2C(=O)CCC2=O)C(=O)c2ccccc21`, the residual activity turned out to be 94%.
The same measure, in the same setting: next, `Nc1n[nH]c2nc3ccccc3nc12`: 126%; `N#Cc1c(NC(=O)c2cccc3ccccc23)sc2c1CCCC2`: 86%; `O=C(Nc1nc2ccccc2n1CCN1CCOCC1)c1cccc([N+](=O)[O-])c1`: 100%.
For `O=S(=O)(c1cccc2cnccc12)N1CCCNCC1`, the residual activity is 100%.
As for `N#C/C(=C\c1ccc(O)c(O)c1)C(=O)NCc1ccccc1`, the residual activity came to 102%.

For another test, the target named is T1, Serine/threonine-protein kinase STK11 (Homo sapiens). The note with it: at 10 µM.
Regarding `O=C1NC(=O)C(c2c[nH]c3ccccc23)=C1c1c[nH]c2ccccc12`, the residual activity was determined as 97%.
On the same count and under the same terms, next, `O=C1Cc2c([nH]c3ccc(Br)cc23)-c2ccccc2N1`: 95%.
Still for that read-out and setting: under `NC(=O)c1cccc(-c2cc(Nc3ccc(OC(F)(F)F)cc3)ncn2)c1` stands 98%.
Still for that read-out and setting: next, `O=C(Nc1ccc(Cl)cc1)c1ccccc1NCc1ccncc1`: 99%; `N#C/C(=C1/Nc2ccccc2S1)c1ccnc(NCCc2cccnc2)n1`: 81%.
As for `COc1cc2nccc(Oc3ccc(NC(=O)Nc4cc(C)on4)c(Cl)c3)c2cc1OC`, the residual activity is 101%.
Still for that read-out and setting: under `O=C1NC(=O)C(c2cn(CCCn3ccnc3)c3ccccc23)=C1Nc1ccccc1` stands 103%; under `O=C1C(Cl)=C(N2C(=O)CCC2=O)C(=O)c2ccccc21`, 89%; under `COc1ccc(Cl)cc1NC(=O)Nc1cc(C)nc2ccccc12`, 95%.
On to `CC(C)[C@H](CO)Nc1nc(Nc2cc(N)cc(Cl)c2)c2ncn(C(C)C)c2n1`, for which the residual activity was 72%.
On the same count and under the same terms, under `Nc1n[nH]c2nc3ccccc3nc12` stands 88%; under `N#Cc1c(NC(=O)c2cccc3ccccc23)sc2c1CCCC2`, 93%; under `O=C(Nc1nc2ccccc2n1CCN1CCOCC1)c1cccc([N+](=O)[O-])c1`, 100%.
Regarding `CSc1nc(-c2ccc(F)cc2)c(-c2ccnc(NC(C)c3ccccc3)c2)[nH]1` (stereo not drawn), the residual activity came out at 98%.
For the compound `N#C/C(=C\c1ccc(O)c(O)c1)C(=O)NCc1ccccc1`, the residual activity worked out at 100%.

Another test deals with Serine/threonine-protein kinase 10 (Homo sapiens) (UniProt O94804). The note with it: at 1 µM.
Serine/threonine-protein kinase 10 (Homo sapiens), sequence (O94804 whole entry, looked up): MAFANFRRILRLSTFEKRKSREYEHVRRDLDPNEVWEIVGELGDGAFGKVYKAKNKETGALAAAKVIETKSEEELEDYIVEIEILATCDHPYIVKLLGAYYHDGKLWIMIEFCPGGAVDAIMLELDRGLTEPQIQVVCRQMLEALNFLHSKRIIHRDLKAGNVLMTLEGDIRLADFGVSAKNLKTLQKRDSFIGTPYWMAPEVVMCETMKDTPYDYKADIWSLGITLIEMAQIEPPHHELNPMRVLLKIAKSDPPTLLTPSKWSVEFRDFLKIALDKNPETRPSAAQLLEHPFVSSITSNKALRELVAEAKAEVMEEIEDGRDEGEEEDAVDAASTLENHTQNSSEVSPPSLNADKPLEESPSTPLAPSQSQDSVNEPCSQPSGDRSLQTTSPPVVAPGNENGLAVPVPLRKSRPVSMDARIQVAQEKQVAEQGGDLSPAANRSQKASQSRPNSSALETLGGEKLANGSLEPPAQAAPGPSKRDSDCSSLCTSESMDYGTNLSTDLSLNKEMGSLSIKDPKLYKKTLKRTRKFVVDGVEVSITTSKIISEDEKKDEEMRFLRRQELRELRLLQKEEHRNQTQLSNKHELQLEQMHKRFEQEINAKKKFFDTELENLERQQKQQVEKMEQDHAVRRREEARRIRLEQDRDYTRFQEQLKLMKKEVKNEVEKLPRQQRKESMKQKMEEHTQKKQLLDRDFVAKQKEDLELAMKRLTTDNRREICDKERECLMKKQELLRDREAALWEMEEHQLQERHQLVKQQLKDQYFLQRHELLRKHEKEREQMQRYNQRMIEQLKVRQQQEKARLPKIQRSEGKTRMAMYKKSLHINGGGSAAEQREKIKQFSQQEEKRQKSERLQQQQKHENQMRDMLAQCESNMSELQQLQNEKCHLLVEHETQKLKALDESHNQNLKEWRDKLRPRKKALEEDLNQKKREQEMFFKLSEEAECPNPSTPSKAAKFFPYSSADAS
For the compound `O=C1NC(=O)C(c2c[nH]c3ccccc23)=C1c1c[nH]c2ccccc12`, the residual activity came to 39%.
With `O=C1Cc2c([nH]c3ccc(Br)cc23)-c2ccccc2N1`, the residual activity was found to be 96%.
For `Oc1cccc(-c2nc(N3CCOCC3)c3oc4ncccc4c3n2)c1`, the residual activity is 96%.
On the same count and under the same terms, next, `NC(=O)c1ccc(-c2nc(-c3ccc4c(c3)OCCO4)c(-c3ccccn3)[nH]2)cc1`: 65%.
With `O=S(=O)(NCCNC/C=C/c1ccc(Br)cc1)c1cccc2cnccc12`, the residual activity was determined as 71%.
Same read-out and setting: under `O=C(Nc1ccc(Cl)cc1)c1ccccc1NCc1ccncc1` stands 82%.
Turning to `N#C/C(=C1/Nc2ccccc2S1)c1ccnc(NCCc2cccnc2)n1`, the residual activity was found to be 78%.
Same read-out and setting: next, `COc1cc2nccc(Oc3ccc(NC(=O)Nc4cc(C)on4)c(Cl)c3)c2cc1OC`: 8%; `O=C(c1ccccc1)c1ccc(N2CCOCC2)cc1O`: 91%; `O=C1NC(=O)C(c2cn(CCCn3ccnc3)c3ccccc23)=C1Nc1ccccc1`: 21%.
Consider `O=C1C(Cl)=C(N2C(=O)CCC2=O)C(=O)c2ccccc21`, for which the residual activity turned out to be 95%.
Same read-out and setting: under `COc1ccc(Cl)cc1NC(=O)Nc1cc(C)nc2ccccc12` stands 96%.
Same read-out and setting: under `CC(C)[C@H](CO)Nc1nc(Nc2cc(N)cc(Cl)c2)c2ncn(C(C)C)c2n1` stands 57%; under `Nc1n[nH]c2nc3ccccc3nc12`, 88%.
Same read-out and setting: next, `N#Cc1c(NC(=O)c2cccc3ccccc23)sc2c1CCCC2`: 90%.
For the compound `O=C1Nc2ccccc2/C1=C\c1c(Cl)[nH]c2ccccc12`, the residual activity was found to be 84%.
Turning to `O=C1Cc2c([nH]c3ccc([N+](=O)[O-])cc23)-c2ccccc2N1`, the residual activity is 102%.
